An excerpt weighted towards active compounds, which were near 3.6% of everything screened.
TWEAK-Fn14 inh – inhibitors of TWEAK-Fn14 interaction signaling; hit rate 2% among 360,000; inhibition, % at 10 µM; AID 1159606; TWEAK-stimulated Fn14 reporter cells, luciferase luminescence, 8 h; in the data active = inhibition above about 50%
HSF1 inh – HSF1 inhibition | AID 2098 | NIH3T3-HGL HSE-luciferase, MG132-induced, luminescence 8 h; stronger effect = lower value | activity change, negative = inhibition, % at 7.5 µM (by protocol) | hit rate 0.77% among 300,000;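 active = more than half of replicate wells show activity change below -50%, luminescence cut by over half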;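 note: luciferase reports HSF-1 transcriptional activity via heat shock element; 0% = median of DMSO wells and -100% = zero luminescence signal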
LMP1 NFkB inh – inhibitors of Epstein-Barr LMP1-induced NF-kappaB reporter. LMP1-induced NF-kappaB luciferase reporter cells, luminescence. inhibition, % at 12.5 µM. hit rate 0.69% among 350,000; in the data active = inhibition above about 41%;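 note: 0% = neutral control wells and 100% = reference inhibitor control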
LGR2 antag – Drosophila LGR2 receptor signaling inhibition. AID 720647. hit rate 0.35% among 380,000. HEK293 LGR2, CRE-luciferase, bursicon-stimulated, 4 h. inhibition, % at 9.99 µM;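 active = drop in luminescence signal, shown as inhibition above about 50% in the replicate tests, limit read from the data, passing the limit was not always enough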;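 note: agonist challenge used bursicon conditioned medium at about half maximal strength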
HSF1 activator – increases HSF-1 driven luciferase reporter signal; activation, % at 9 µM; AID 504408; hit rate 1.7% among 300,000; NIH3T3-HGL HSF-1 luciferase reporter, MG132, 8 h; 100% = twice DMSO control signal;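 active = mean replicate activation of at least 50% with a set share of replicates each reaching 50%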;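 note: 0% = median of the neutral control wells and 100% = twice that signal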
TROY NFkB inh – blocks TROY-dependent signaling in reporter cells; Q293 LMP1-TROYcd NF-kB luciferase reporter, 4 h; inhibition, % at 10 µM; hit rate 0.98% among 360,000;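 active = compounds whose plate-normalised and pattern-corrected inhibition of the luciferase reporter signal at the single screening dose is 50% or more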
The depositor's hits bear a star; ? = inconclusive; nt = no result shown.

SMILES	TWEAK-Fn14 inh	HSF1 inh	LMP1 NFkB inh	LGR2 antag	HSF1 activator	TROY NFkB inh
CCN(CC)C(=O)C1CCCN(c2ccc([N+](=O)[O-])cc2[N+](=O)[O-])C1 (configuration not stated)	0.0	6.3	52.4*	21.2	8.2	-26.4
O=C(/C=C/c1ccco1)Nc1scc(-c2ccccc2)c1C(=O)O	66.9*	nt	37.6	17.4	nt	15.4
COCC(=O)N(C)C[C@@H]1Oc2ncc(-c3ccc(F)cc3)cc2C(=O)N([C@H](C)CO)C[C@@H]1C	nt	nt	nt	-5.3	nt	nt
CN(C)CCCNC(=O)C[C@H]1CC[C@H]2[C@@H](COc3ccc(NC(=O)NC4CCCC4)cc3C(=O)N2C)O1	nt	nt	nt	-17.2	nt	nt
CCCn1c(C)cc(C(=O)CN2C(=O)c3ccccc3S2(=O)=O)c1C	8.2	nt	82.2*	56.4*	nt	22.5
COc1ccc(/C=N/Nc2ccc(C(=O)O)cc2)cc1OC	44.1	-20.3	-3.7	-11.1	-30.1	-23.9
COc1cnn(-c2cccc(C)c2)c(=O)c1Cl	19.3	2.6	2.4	nt	5.8	2.7
Nc1nnc(CSCc2ccccc2Cl)s1	0.0	15.6	-8.2	nt	56.2*	-17.6
Cc1ccc(S(=O)(=O)N(C)C[C@H]2Oc3c(NC(=O)c4cc(C)nn4C)cccc3C(=O)N([C@@H](C)CO)C[C@@H]2C)cc1	nt	nt	nt	10.6	nt	nt
O=C(N/N=C/C(Br)=C/c1ccccc1)c1ccccc1F	23.6	179.0	-42.8	-76.1	250.5*	-18.2
C[C@H](CO)N1C[C@H](C)[C@@H](CN(C)Cc2ccc(Cl)c(Cl)c2)OCc2ccccc2-c2ccccc2C1=O	nt	nt	nt	4.1	nt	nt
COc1ccc(CNS(=O)(=O)c2cc(CN3C(=O)c4cccnc4C3=O)ccc2OC)cc1	-3.8	17.4	5.9	11.1	60.5*	-7.8
COc1cccc(/C=C/C(=O)c2ccc(C)c([N+](=O)[O-])c2)c1	-27.1	10.0	5.7	-9.8	48.7	-19.1
CCN(CC)c1ncnc2ccc(Br)cc12	49.8	-53.3*	14.1	nt	-58.1	35.4
O=C(C[C@H]1C=C[C@H](NS(=O)(=O)c2ccc(F)cc2)[C@H](CO)O1)NC1CCC1	nt	nt	nt	14.3	nt	nt
COc1ccc2nc3c(cc2c1)c(NC(=O)c1cccs1)nn3CC(C)C	51.2*	8.7	-145.5	nt	31.0	3.8
COc1cc(C(=O)N2CCN(c3ccc([N+](=O)[O-])cc3)CC2)ccc1OCc1c(C)noc1C	73.0*	-6.0	15.5	nt	25.5	nt
COc1ccc(NS(=O)(=O)c2cc(NC(=O)c3ccc(=O)[nH]c3)ccc2C)cc1	1.3	nt	1.3	-11.9	nt	14.0
Oc1[nH]c2ccccc2c1C=Nc1ccc2c(c1)OCCO2	42.7	25.7	-35.0	nt	44.7	81.1*
O=c1cc(C(F)(F)F)[nH]c2c(C(F)(F)F)cccc12	61.1*	-6.3	-2.4	nt	6.8	57.8*
Nc1nnc(COc2ccc(Br)cc2Br)s1	-21.0	45.8	-47.6	-22.4	92.2*	-30.6
C[C@@H]1CCCCO[C@H](CN(C)C(=O)CCCN(C)C)[C@@H](C)CN([C@@H](C)CO)C(=O)c2cc(N(C)C)ccc2O1	nt	nt	nt	-1.4	nt	nt
O=C(Nc1ccccn1)c1ccc2ccccc2n1	9.7	37.2	-26.1	nt	74.3*	-20.6
COc1ccc(-c2cn3c4c(sc3n2)CCCC4)cc1	72.9*	21.4	1.5	nt	47.3	23.1
N#Cc1cccc(-c2nnc(SCc3ccccc3C#N)o2)c1	-4.9	17.3	-12.2	nt	?	-27.3
SMILES	TWEAK-Fn14 inh	HSF1 inh	LMP1 NFkB inh	LGR2 antag	HSF1 activator	TROY NFkB inh
COc1ccc(S(=O)(=O)N(C)C[C@H]2Oc3c(NS(=O)(=O)c4ccccc4)cccc3C(=O)N([C@H](C)CO)C[C@H]2C)cc1	nt	nt	nt	-11.8	nt	nt
Nc1c(-c2cccc(Cl)c2)cnc2c(-c3ccccc3)cnn12	-0.7	25.6	-39.0	-46.0	64.4*	-81.2
Cc1csc(NC(=O)CSc2nnc(-c3ccco3)n2C)n1	86.3*	1.5	-3.3	nt	-7.7	80.7*
CN1C(=O)c2cc(NC(=O)C3CCCC3)ccc2OC[C@@H]2O[C@H](CC(=O)NCCc3ccncc3)CC[C@H]21	nt	nt	nt	-13.0	nt	nt
O=C(c1ccco1)N1N=C(c2cccs2)CC1c1ccco1 (configuration not stated)	0.1	29.1	3.0	-2.7	64.5*	-12.0
COc1ccc(N2C(=O)c3ccccc3C2=O)cc1	-12.5	5.3	2.4	-20.4	32.2	-83.5
CC(C)(C)NS(=O)(=O)c1cc(C(=O)Nc2sccc2C#N)ccc1Cl	51.5*	0.4	3.0	22.5	-18.0	39.5
Cc1ccccc1CN1CCN(S(=O)(=O)c2ccc(F)cc2)CC1	10.3	4.2	2.6	nt	-16.5	13.3
CCOC(=O)c1[nH]c(C)c(C(=O)OCC(=O)NC2CCS(=O)(=O)C2)c1C (configuration not stated)	1.6	7.5	0.5	8.4	-16.2	9.9
CCN(c1ccccc1)S(=O)(=O)c1cc(C(=O)Nc2ccc(F)c(F)c2)ccc1F	80.4*	7.1	14.4	nt	-1.4	63.3*
COc1ccc(O)c(-c2cn[nH]c2-c2cccs2)c1	11.4	0.3	-0.9	nt	2.2	4.4
Cc1ccc(C(=O)NNC(=S)NC(=O)c2ccc(Cl)cc2)cc1	-108.1	11.9	2.6	nt	15.0	-36.5
Cn1c(=O)c2c(nc(NCCNC(=O)c3ccco3)n2Cc2ccc(F)cc2)n(C)c1=O	31.1	6.2	-4.3	-2.3	0.0	4.5
Cn1nnnc1Sc1ncnc2scc(-c3ccc([N+](=O)[O-])cc3)c12	92.5*	nt	74.0*	91.0*	nt	54.1*
COc1ccc(C(=O)O/N=C(\N)c2ccccn2)c(OC)c1	88.0*	-7.8	38.3	81.5*	1.0	73.1*
COc1cccc(C(=O)/C=C/c2ccc(OCC#N)c(OC)c2)c1	83.8*	23.8	6.5	20.9	7.4	0.7
COc1ccc(C(=O)CC(=O)C(=O)Nc2ccccc2)cc1	-0.8	8.5	-2.0	-17.7	27.1	-63.0
O=C(Cc1ccsc1)Nc1ccc(S(=O)(=O)C(F)F)cc1	-18.4	-63.5*	-10.3	-13.9	-71.4	-37.0
Cc1cccc(C)c1N1CCN(S(=O)(=O)c2ccc(F)cc2)CC1	1.9	14.3	-4.2	nt	55.3*	-4.2
Cc1cccnc1Nc1nc(-c2ccccn2)cs1	100.9*	217.8	51.3*	nt	350.0*	-29.4
O=S(=O)(Nc1ccncc1)c1ccccc1	8.4	-1.6	-11.6	nt	-4.7	6.1
CC(C)NC(=O)N(C)C[C@@H]1Oc2cc(C#Cc3ccc(F)cc3)ccc2S(=O)(=O)N([C@@H](C)CO)C[C@H]1C	nt	nt	nt	-0.9	nt	nt
C[C@H](CO)N1C[C@H](C)[C@H](CN(C)Cc2ccc(Oc3ccccc3)cc2)Oc2ccc(NS(=O)(=O)c3ccc(Cl)cc3)cc2C1=O	nt	nt	nt	-9.4	nt	nt

Bioassay records from PubChem.
